Assay outcomes from PubChem BioAssay.
D1 antagonist: antagonists of human D1 dopamine receptor | P21728 | HEK293 TREx D1 cells, calcium flux, dopamine EC80; hits give low values | activity change, negative = inhibition, % at 10 µM | 360,000 compounds, 3.2% hits | AID 504652; in the data active means activity change below about -30%; further: on the % scale 0 is the no-effect control and ±100 the full control effect
Target sequence (P21728 whole entry, looked up): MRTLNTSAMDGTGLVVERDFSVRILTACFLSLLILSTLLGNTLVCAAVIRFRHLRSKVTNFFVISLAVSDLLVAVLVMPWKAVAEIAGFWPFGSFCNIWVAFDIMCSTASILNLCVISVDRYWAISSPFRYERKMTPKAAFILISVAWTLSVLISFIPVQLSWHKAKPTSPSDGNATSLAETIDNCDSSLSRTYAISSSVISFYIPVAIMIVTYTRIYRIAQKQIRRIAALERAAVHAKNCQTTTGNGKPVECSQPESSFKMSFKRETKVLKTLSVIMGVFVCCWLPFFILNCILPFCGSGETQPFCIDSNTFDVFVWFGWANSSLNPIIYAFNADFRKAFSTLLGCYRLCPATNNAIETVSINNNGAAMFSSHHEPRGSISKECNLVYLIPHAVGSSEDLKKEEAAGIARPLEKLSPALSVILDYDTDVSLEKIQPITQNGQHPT
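Calcium flux readout: force-coupled, inducible Hek293 Trex D1 line, cells induced overnight at 30 C with tetracycline, dye-loaded 30–90 min at RT. Antagonism scored against EC80 dopamine challenge given 180 s after compound.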
USP1-UAF1 inh: inhibitors of human USP1/UAF1 deubiquitinase; 390,000 compounds, 0.23% hits; Potency, µM (top dose mostly 57.1 µM), for inactives: at the top dose activity change, negative = inhibition, hits mostly inhibitors; AID 743255; O94782; recombinant USP1/UAF1, Ub-Rhodamine cleavage fluorescence; active means well fitted inhibition curve with a large enough effect; inconclusive means small, poorly fitted or top-dose-only effect; inactive means no such curve, though single readings can be large or run the other way; further: potency means the concentration at half of the fitted maximal effect; on the % scale 0 is the no-effect control and ±100 the full control effect; nearly all actives have a fitted effect of over 60% in size
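USP1/UAF1 complex (1 nM) preincubated 15 min at room temperature with compound, then Ub-Rho substrate (150 nM final) added. Kinetic fluorescence at 480/540 nm over 6 reads at 60 s intervals; 50 mM HEPES pH 7.8, 0.5 mM EDTA, 0.1 mg/ml BSA, 1 mM TCEP, 0.01% Tween-20.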
TRHR enhancer: allosterically enhances the human TRH receptor; TRHR cells, fluo-8 calcium fluorescence, EC20 TRH enhancement; enhancement, % at 2 µM; 360,000 compounds, 0.66% hits; in the data active means enhancement above about 30%; further: 0% is about no effect
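Enhancer read-out: after compound pinning and an initial kinetic agonist-mode read, an EC20 of TRH (10 nM final) was injected and fluo-8 calcium signal (Ex 480/Em 530) followed at 1 s/cycle for 100 cycles in TRHR-expressing cells.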
D1 agonist: agonists of human D1 dopamine receptor | activation, % at 2 µM | 360,000 compounds, 1% hits | HEK293 T-REx D1 cells, calcium flux, agonist mode | P21728; further: 0% is about no effect
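Inducible HEK293 T-REx D1 cells, force-coupled to calcium signalling, were plated at 4000 cells/well with tetracycline and held overnight at 30 C. After no-wash calcium dye loading, compound-evoked calcium rise over 180 s flagged agonists.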
TRHR agonist: agonists of human TRH receptor; P34981; activation, % at 2 µM; 360,000 compounds, 0.18% hits; TRHR cells, calcium flux fluo-8, FDSS agonist mode; AID 493084; further: 0% is about no effect
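TRHR-expressing cells loaded with fluo-8 calcium dye; 23 nL library compound pin-transferred, kinetic FDSS fluorescence (Ex 480/Em 530) recorded about 180 s for agonist-induced calcium release, before a 10 nM TRH EC20 addition for potentiator mode.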
D1 PAM: enhances dopamine response at the human D1 receptor; P21728; HEK293 TREx D1 cells, calcium flux, dopamine EC20 potentiation; potentiation, % at 10 µM; 360,000 compounds, 0.036% hits; in the data active means potentiation above about 30%; further: 0% is about no effect
Active calls of the source: *; u = inconclusive; x = no result given. In the library only some 4.4% were active in any assay of this set; here they are far more common. Unless noted, no stated cut-off is given here; in the data, active means activation above about 30%; inactive means the rest.

SMILES	D1 antagonist	USP1-UAF1 inh	TRHR enhancer	D1 agonist	TRHR agonist	D1 PAM
COc1ccccc1Nc1nc(N)nc(CN2CCCCC2)n1	1	-2%	2	3	0	-2
Cc1cccc([S+](=O)([O-])NC2CCN(C#N)CC2)c1	-81*	x	-1	2	1	0
CC/C(=N\Nc1ccc([N+](=O)[O-])cc1[N+](=O)[O-])c1ccc(O)cc1	-34*	-20%	-2	-1	-1	-8
CC1CCCN(c2ncnc3c2cnn3-c2ccc(F)cc2)C1 (configuration not stated)	-5	-25%	-7	3	0	-2
COc1ccc(CCNC(=O)c2sc3nc4n(c(=O)c3c2C)CCCC4)cc1OC	1	-7%	3	15	6	4
O=C(O)CCc1ccc(-c2ccccc2)n1CC(=O)Nc1ccccc1C(F)(F)F	-11	-14%	-7	4	0	-1
Nc1nonc1-n1nnc(C(=O)N/N=C/c2ccncc2)c1CSc1ccccc1	-47*	-12%	-3	18	0	-4
CCCn1nc(C(=O)N2CCc3ccccc32)c2ccccc2c1=O	-2	-22%	17	1	-1	-1
Cc1ccc2oc(=O)c3cc(C(=O)N4CCN(c5ccccc5F)CC4)sc3c2c1	-3	-12%	-8	1	0	4
C=CCn1c(CCC(=O)O)ccc1-c1ccccc1	-56*	-15%	-1	3	0	-2
N#C/C(=C\Nc1ccccc1O)c1nc2ccccc2o1	-36*	-10%	2	21	2	-7
COCCCNC(=O)CCCn1c(=O)c2ccccc2n(CC(=O)Nc2ccc(C)cc2Cl)c1=O	-2	-6%	4	-1	-2	-1
O=C(NC1CCCC1)c1sc(=S)n2c1[nH]c(=O)c1ccccc12	-4	-19%	-3	29	4	-8
CC(C)CNS(=O)(=O)c1ccc(N2CCCCS2(=O)=O)cc1	-44*	8%	-6	7	0	0
CCOC(=O)Cn1c(=O)oc2cc(S(=O)(=O)N3CCN(c4cccc(C)c4C)CC3)ccc21	0	-12%	-2	1	0	-5
CC1CC(C)CN(S(=O)(=O)c2cccc(C(=O)N3CCN(c4ccc(F)cc4)CC3)c2)C1 (configuration not stated)	-2	-22%	4	5	0	6
CCOC(=O)CCC(NC(=O)CCC(=O)NC(CCC(=O)OCC)C(=O)OCC)C(=O)OCC (configuration not stated)	0	-5%	31*	0	1	6
COc1ccc(C(CCNCc2ccc(OC(C)C)cc2)C(C)C)cc1 (configuration not stated)	12	-26%	-3	31*	0	1
CC(C)(C)NC(=O)c1cccc(NC(=O)CSc2ccc(Cl)cc2)c1	-59*	-2%	-5	10	0	-11
Cc1csc2c(NC3CCN(Cc4ccccc4)CC3)ncnc12	-37*	-18%	2	11	1	-9
CC(=O)c1c(C)[nH]c(C(=O)OCc2nnc(-c3ccccc3)o2)c1C	-32*	-8%	0	7	0	-4
Cc1ccc(O)c(CNc2cnc3ccccc3c2)c1	-31*	-21%	2	11	1	-4
O=C(N/N=C(\c1ccccc1)c1cccnc1)c1cccc(F)c1	-41*	-16%	-4	2	-1	-3
COc1cccc(OCCCn2cc(/C=C3/C(=N)N4C=C(C)SC4=NC3=O)c3ccccc32)c1	-11	-24%	3	34*	8	0
CC1=NNC(=O)C(CC(=O)Nc2ccc(Cl)c(Cl)c2)C1 (configuration not stated)	-36*	-4%	2	3	0	-6
SMILES	D1 antagonist	USP1-UAF1 inh	TRHR enhancer	D1 agonist	TRHR agonist	D1 PAM
O=C(NCC1CCCN1S(=O)(=O)c1cccs1)c1cccc(Cl)c1 (configuration not stated)	-32*	-15%	3	4	0	-4
Cc1ccc(S(=O)(=O)NC(=O)c2cc(C)n(CCCN3CCOCC3)c2C)cc1	1	-2%	-1	1	1	1
CCc1ccccc1NC(=O)CSc1nc2ccccc2nc1Cc1cccc(OC)c1	5	13%	14	4	1	1
COc1ccc(-c2cn3cccnc3n2)cc1NC(=O)Cc1ccccc1	18	6%	1	2	0	3
CCn1ccc2cc(S(=O)(=O)N3CCC(C(=O)NCc4ccc(OC(C)C)cc4)CC3)ccc21	-25	-9%	0	3	0	0
O=S(=O)(Nc1cccnc1)c1cccc2ccccc12	24	x	2	-1	2	1
Cc1cc(=O)oc2c(CN3CCCCC3)c(O)c(Cl)cc12	-15	-27%	19	-3	-1	-3
CCOc1cc(CNCCSc2nnnn2-c2ccccc2)cc(Cl)c1OC	-2	-6%	6	40*	-2	1
O=C(O)c1ccc(Nc2ncnc3ccccc23)cc1	9	-20%	0	4	0	0
CCOC(=O)c1cccc(NS(=O)(=O)c2c(C)nc3sc(C)cn3c2=O)c1	-4	-12%	0	8	-1	-2
O=C(O)CSc1nnc(CSc2nc3ccccc3s2)n1-c1ccccc1	25	-20%	0	2	0	-7
O=C(N/N=C/c1c[nH]c2ccccc12)c1sc2ccccc2c1Cl	-75*	-1%	0	0	1	-10
Cc1oc2ccc(O)c(CN3CCOCC3)c2c1C(=O)Nc1ccc(C(C)C)cc1	1	u	-12	-1	0	1
COC(=O)c1ccc(NC(=S)NCCc2ccccc2C)cc1	-36*	-23%	-4	23	1	-5
CC(C)Cc1nc(C(N)=O)c2[nH]c(=O)n(-c3ccc(F)cc3)c2n1	6	0%	11	1	1	-2
CC(OC(=O)c1ccc2ccccc2c1)C(=O)N(C)Cc1ccccc1 (configuration not stated)	-24	-10%	22	3	0	-1
O=C(Nc1ccccc1)c1ccc(Br)c(S(=O)(=O)N2CCCCC2)c1	-12	-14%	-3	13	1	-4
O=C(NC(=S)Nn1cnnc1)c1ccccc1Cl	5	-25%	-4	2	0	-2
COCCNC(=O)c1ccc2c(=O)n(CCc3ccccc3)c(SCC(=O)CC(=O)OC)nc2c1	-34*	-5%	-3	1	0	-5
